Here are results for 13 compounds from PubChem BioAssay (Tox21).

Inconclusive results are not listed. A structure can be active in one record and inactive in another. The source made the active and inactive calls. Unless noted, the call rests on the fitted dose curve; in most records, active means well fitted curve in the direction sought with a large enough effect in the repeat runs; inconclusive means weak or mixed curves; inactive means no such curve, though single readings can be large; an effect the other way counts as inactive or inconclusive.

The target in test [1] is Thyrotropin receptor (Homo sapiens) (UniProt P16473). As to the kind of experiment: qHTS assay to identify small molecule antagonists of the thyroid stimulating hormone receptor (TSHR) signaling pathway (AID 1259385; calls by dose curve; further: nearly all actives have a fitted effect of over 20% in size). In short, it runs like this: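 Antagonist mode: compound-treated TSHR-expressing HEK293 cells were stimulated with 1.5 ng/mL TSH (final) in presence of Ro20-1724 for 30 min at RT. HTRF cAMP detection after 1 h; each compound tested at 15 concentrations, triplicate.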

A short description of test [2]: qHTS assay to identify small molecule antagonists of the progesterone receptor (PR) signaling pathway - cell viability counter screen (AID 1346798). Further: nearly all actives have a fitted effect of over 50% in size. Further: potency means the concentration at half of the fitted maximal effect. In short, it runs like this: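 CellTiter-Glo luminescence; PR-UAS-bla HEK293T, 3,000 cells/well; compound + R5020, 16 hr, 37C/5% CO2; 30 min RT before read.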
A short description of test [3]: qHTS assay to identify small molecule agonists of the progesterone receptor (PR) signaling pathway - cell viability counter screen (AID 1346799; calls by dose curve; further: nearly all actives have a fitted effect of over 45% in size). In short, it runs like this: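 In parallel with the beta-lactamase readout, cytotoxicity toward PR-UAS-bla HEK293T cells was measured by CellTiter-Glo luminescence following 16 hr compound incubation in 2% charcoal-stripped FBS medium.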

Test [4] is described as follows: qHTS assay to identify small molecule antagonists of the TGF-beta/Smad signaling pathway - cell viability counter screen (AID 1346824). Further: nearly all actives have a fitted effect of over 50% in size. An outline of the steps: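 Cytotoxicity counter-screen run in the same wells as the beta-lactamase Smad reporter read: CellTiter-Glo luminescence after 30 min at room temperature. HEK 293T SBE-bla cells had 5 hr compound exposure at 37 C with TGF-beta1 (0.25 ng/mL stock).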

A short description of test [5]: qHTS assay to identify small molecule agonists of the TGF-beta/Smad signaling pathway - cell viability counter screen (AID 1346829). Further: top concentration of the series differs between compounds; nearly all actives have a fitted effect of over 45% in size. In short, it runs like this:
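Luminescence from CellTiter-Glo, read after a 30 min room-temperature incubation, gives cell viability of SBE-bla HEK 293T cells treated 5 hr with compounds at 37 C.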

The nature of test [6]: qHTS assay to identify small molecule agonists of the TGF-beta/Smad signaling pathway (AID 1346859; active means well fitted activation curve with a large enough effect in the signal ratio in the repeat runs, not every such curve was filed as active; the % refers to the signal ratio; further: series mostly up to about 77 µM). In short, it runs like this:
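After overnight seeding, SBE-bla HEK 293T cells are dosed with compounds in DMSO and kept 5 hr at 37 C, 5% CO2. LiveBLAzer-type FRET substrate is then applied for 2 hr at room temperature.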

Test [7] has as its target Thyrotropin-releasing hormone receptor (Homo sapiens) (UniProt P34981). Nature of the test: qHTS assay to identify small molecule antagonists of the thyrotropin-releasing hormone receptor (TRHR) signaling pathway (AID 1346877; active means well fitted inhibition curve with a large enough effect in the repeat runs, not every such curve was filed as active; further: series mostly up to about 51 µM). In short, it runs like this: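 TRHR-expressing HEK293 cells were seeded, cultured 18 h at 37 °C, then loaded with calcium dye for 2 h. Compounds were pre-incubated 5 min at room temperature before 1 nM TRH (final) was added, and kinetic fluorescence was recorded for 3 min.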

Test [8] shares this target. As to the kind of experiment: qHTS assay to identify small molecule agonists of the thyrotropin-releasing hormone receptor (TRHR) signaling pathway (AID 1346891; calls by dose curve; further: series mostly up to about 58 µM). An outline of the steps: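 Compounds were tested as agonists at 15 concentrations, in triplicate, on TRHR-Hek293 cells; calcium-sensitive dye fluorescence was recorded for 3 min following addition.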
A short description of test [9]: Human pregnane X receptor (PXR) small molecule agonists, qHTS cell viability counter screen (AID 1346977). Further: nearly all actives have a fitted effect of over 50% in size. Further: potency means the concentration at half of the fitted maximal effect. An outline of the steps: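 Viability counter screen: CellTiter-Fluor signal in PXR-Luc HepG2 cells, 24hr compound exposure, 37C, 5% CO2.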
Test [10] is described as follows: Caspase-3/7 induction in HepG2 cells by small molecules, qHTS assay (AID 1346978). Further: nearly all actives have a fitted effect of over 15% in size. In short, it runs like this:
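Caspase-3/7 induction was measured by Caspase-Glo 3/7 luminescence (30 min, room temperature) after a 17 hr compound exposure of wild-type HepG2 cells seeded at 2,000 per well and pre-incubated 5 hr.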

The nature of test [11]: Caspase-3/7 induction in CHO-K1 cells by small molecules, qHTS cell viability counter screen (AID 1346979). Further: nearly all actives have a fitted effect of over 35% in size. In short, it runs like this: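 Viability readout by fluorescence (CellTiter-Fluor) on wild-type CHO-K1 cells exposed for 16hr at 37C and 5% CO2 to compounds delivered in DMSO; reagent incubated 1hr before reading.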
A short description of test [12]: Caspase-3/7 induction in CHO-K1 cells by small molecules, qHTS assay (AID 1346980). Further: nearly all actives have a fitted effect of over 15% in size. In short, it runs like this: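 Luminescent Caspase-Glo 3/7 read (30min, room temperature) quantified apoptosis induction. Cells were wild-type CHO-K1, treated with compound for 17hr at 37 C and 5% CO2.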
Test [13] can be described thus: Caspase-3/7 induction in HepG2 cells by small molecules, qHTS cell viability counter screen (AID 1346981). Further: series mostly up to about 92 µM; nearly all actives have a fitted effect of over 30% in size. An outline of the steps: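 Wild-type HepG2 cells (2,000/well) were allowed to settle for 5 hr at 37 C, 5% CO2, then dosed with compounds in DMSO by pin transfer. After 16 hr at 37 C, CellTiter-Fluor was added and fluorescence read 1 hr later.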
Test [14] addresses Nuclear receptor subfamily 1 group I member 2 (Homo sapiens) (UniProt O75469). Nature of the test: Human pregnane X receptor (PXR) small molecule agonists, qHTS assay (AID 1346982). Further: nearly all actives have a fitted effect of over 35% in size. Further: potency means the concentration at half of the fitted maximal effect. An outline of the steps:
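PXR-Luc HepG2 cells (CYP3A4 promoter-driven luciferase) were seeded in medium with 5% charcoal-stripped FBS, left 5 hr at 37 C, then exposed to compounds in DMSO for 24 hr. Luminescence was read after ONE-Glo addition.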

The target of test [15] is Progesterone receptor (Homo sapiens) (UniProt P06401). Nature of the test: qHTS assay to identify small molecule agonists of the progesterone receptor (PR) signaling pathway (AID 1346784; calls by dose curve; further: nearly all actives have a fitted effect of over 30% in size). An outline of the steps: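 Fluorescence from LiveBLAzer B/G FRET substrate cleavage (2 hr, RT) reported PR activation in PR-UAS-bla HEK 293T cells treated 16 hr at 37C/5% CO2 with compounds; medium contained 2% charcoal-stripped FBS.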

Test [16] has the same target. As to the kind of experiment: qHTS assay to identify small molecule antagonists of the progesterone receptor (PR) signaling pathway (AID 1346795; active means well fitted inhibition curve with a large enough effect in the signal ratio in the repeat runs, not every such curve was filed as active; the % refers to the signal ratio). In short, it runs like this:
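Fluorescence intensity measured 2 hr after adding beta-lactamase FRET substrate to PR-UAS-bla HEK293T cells that had been co-treated 16 hr with compound and 1 nM R5020 (final concentration) in 2% charcoal-stripped FBS.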

For test [17], the target named is Nuclear receptor subfamily 1 group I member 2 (Rattus norvegicus) (UniProt Q9R1A7). Nature of the test: Rat pregnane X receptor (rPXR) activation by small molecules, qHTS assay (AID 1346983). Further: nearly all actives have a fitted effect of over 20% in size. The settings on record: rPXR luciferase reporter cells, One-Glo luminescence, 24 h; stronger effect = higher value. An outline of the steps: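 Luminescent readout (One-Glo luciferase, 30 min room temperature) followed 24 hr compound treatment at 37 C of rPXR cells plated 2,000 per well and preincubated 5hr; qHTS format with compounds delivered in DMSO.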

Test [18] has as its target Nuclear receptor subfamily 1 group I member 2 (Homo sapiens) (UniProt O75469). Nature of the test: CYP3A4 induction through human pregnane X receptor (PXR) by small molecules, qHTS assay (AID 1346984). Further: nearly all actives have a fitted effect of over 40% in size. Further: potency means the concentration at half of the fitted maximal effect. An outline of the steps:
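DPX-2 cells (HepG2 co-transfected with PXR and CYP3A4 promoter-luciferase) treated with compounds 24 h at 37C; luciferin-IPA CYP3A4 substrate 3uM final added for 3 h, then One-Glo; luminescence read. qHTS format.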

Test [19] shares this target. As to the kind of experiment: Human pregnane X receptor (PXR) activation by small molecules, qHTS assay (AID 1346985). Further: nearly all actives have a fitted effect of over 40% in size. An outline of the steps:
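DPX-2 cells (HepG2 co-transfected with a PXR response element and a CYP3A4-promoter luciferase construct) were seeded at 2,000 per well, rested 5 hr at 37C, then exposed to DMSO-dissolved compounds for 24 hr. Activation was read as luciferase luminescence.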
On the % scale 0 is the no-effect control and ±100 the full control effect.

Chain of Thyrotropin receptor (Homo sapiens) (P16473 whole entry, looked up): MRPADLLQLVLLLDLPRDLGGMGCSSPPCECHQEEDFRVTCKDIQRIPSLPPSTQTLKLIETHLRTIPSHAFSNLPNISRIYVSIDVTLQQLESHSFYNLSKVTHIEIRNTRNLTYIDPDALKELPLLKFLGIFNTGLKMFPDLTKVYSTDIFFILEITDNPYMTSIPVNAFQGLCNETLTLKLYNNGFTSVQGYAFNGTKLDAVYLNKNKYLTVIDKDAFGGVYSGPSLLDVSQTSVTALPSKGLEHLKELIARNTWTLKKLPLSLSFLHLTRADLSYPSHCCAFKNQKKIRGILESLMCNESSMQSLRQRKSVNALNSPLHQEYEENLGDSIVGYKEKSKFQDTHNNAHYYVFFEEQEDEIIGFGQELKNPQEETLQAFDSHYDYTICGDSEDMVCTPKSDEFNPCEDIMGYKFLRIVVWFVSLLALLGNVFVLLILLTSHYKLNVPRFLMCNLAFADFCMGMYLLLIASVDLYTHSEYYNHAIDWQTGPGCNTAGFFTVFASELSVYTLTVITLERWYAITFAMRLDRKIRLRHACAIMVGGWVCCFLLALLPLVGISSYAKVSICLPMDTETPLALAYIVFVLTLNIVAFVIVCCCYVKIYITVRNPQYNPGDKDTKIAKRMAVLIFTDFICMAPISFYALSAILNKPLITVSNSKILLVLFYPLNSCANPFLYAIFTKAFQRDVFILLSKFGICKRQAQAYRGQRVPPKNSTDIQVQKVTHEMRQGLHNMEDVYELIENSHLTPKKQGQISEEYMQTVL
Chain of Nuclear receptor subfamily 1 group I member 2 (Homo sapiens) (O75469 whole entry, looked up): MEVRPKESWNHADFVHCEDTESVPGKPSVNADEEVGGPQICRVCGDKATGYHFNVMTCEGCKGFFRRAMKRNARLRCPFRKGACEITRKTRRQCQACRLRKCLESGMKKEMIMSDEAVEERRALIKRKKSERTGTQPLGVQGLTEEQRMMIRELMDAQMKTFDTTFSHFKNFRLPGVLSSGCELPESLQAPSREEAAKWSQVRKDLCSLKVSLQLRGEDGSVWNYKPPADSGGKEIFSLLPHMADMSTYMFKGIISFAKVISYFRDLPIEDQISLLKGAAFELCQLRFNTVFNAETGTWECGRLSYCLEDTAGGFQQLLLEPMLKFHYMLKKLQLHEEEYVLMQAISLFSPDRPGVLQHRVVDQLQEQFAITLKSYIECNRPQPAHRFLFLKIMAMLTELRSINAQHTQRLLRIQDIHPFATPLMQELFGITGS
Chain of Progesterone receptor (Homo sapiens) (P06401 whole entry, looked up): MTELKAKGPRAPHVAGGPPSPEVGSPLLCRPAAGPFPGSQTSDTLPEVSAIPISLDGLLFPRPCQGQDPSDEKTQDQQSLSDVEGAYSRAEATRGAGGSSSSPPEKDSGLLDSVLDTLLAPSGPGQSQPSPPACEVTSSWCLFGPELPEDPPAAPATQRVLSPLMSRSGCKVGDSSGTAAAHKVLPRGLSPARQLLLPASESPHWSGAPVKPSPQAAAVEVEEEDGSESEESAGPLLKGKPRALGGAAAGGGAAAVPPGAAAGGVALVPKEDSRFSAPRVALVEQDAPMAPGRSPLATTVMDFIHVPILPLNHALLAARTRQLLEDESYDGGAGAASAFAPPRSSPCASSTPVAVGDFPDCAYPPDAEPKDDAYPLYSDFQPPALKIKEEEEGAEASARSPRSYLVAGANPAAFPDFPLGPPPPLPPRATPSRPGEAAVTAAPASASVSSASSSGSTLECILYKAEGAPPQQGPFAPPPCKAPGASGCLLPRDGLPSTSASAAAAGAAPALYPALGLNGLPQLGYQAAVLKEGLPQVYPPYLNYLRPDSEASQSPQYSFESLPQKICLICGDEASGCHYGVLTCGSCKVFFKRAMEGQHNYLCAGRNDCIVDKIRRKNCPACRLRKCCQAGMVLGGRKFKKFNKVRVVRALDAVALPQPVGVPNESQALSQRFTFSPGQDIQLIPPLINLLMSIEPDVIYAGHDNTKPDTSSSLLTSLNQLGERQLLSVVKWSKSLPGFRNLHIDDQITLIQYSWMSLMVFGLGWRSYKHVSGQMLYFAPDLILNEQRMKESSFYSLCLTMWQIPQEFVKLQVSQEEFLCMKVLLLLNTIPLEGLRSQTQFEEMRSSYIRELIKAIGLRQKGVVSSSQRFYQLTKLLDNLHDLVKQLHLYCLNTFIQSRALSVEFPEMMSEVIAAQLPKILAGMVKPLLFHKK
Chain of Thyrotropin-releasing hormone receptor (Homo sapiens) (P34981 whole entry, looked up): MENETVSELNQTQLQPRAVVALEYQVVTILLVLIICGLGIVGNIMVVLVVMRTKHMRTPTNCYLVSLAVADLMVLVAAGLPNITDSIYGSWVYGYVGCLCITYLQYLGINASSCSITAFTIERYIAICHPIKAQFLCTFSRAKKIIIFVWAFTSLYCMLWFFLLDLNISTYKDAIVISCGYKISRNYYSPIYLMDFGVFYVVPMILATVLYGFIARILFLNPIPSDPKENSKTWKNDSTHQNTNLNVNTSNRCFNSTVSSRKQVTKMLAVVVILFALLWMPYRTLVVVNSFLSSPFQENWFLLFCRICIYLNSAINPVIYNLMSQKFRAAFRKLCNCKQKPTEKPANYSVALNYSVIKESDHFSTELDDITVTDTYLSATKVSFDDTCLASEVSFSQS
Chain of Nuclear receptor subfamily 1 group I member 2 (Rattus norvegicus) (Q9R1A7 whole entry, looked up): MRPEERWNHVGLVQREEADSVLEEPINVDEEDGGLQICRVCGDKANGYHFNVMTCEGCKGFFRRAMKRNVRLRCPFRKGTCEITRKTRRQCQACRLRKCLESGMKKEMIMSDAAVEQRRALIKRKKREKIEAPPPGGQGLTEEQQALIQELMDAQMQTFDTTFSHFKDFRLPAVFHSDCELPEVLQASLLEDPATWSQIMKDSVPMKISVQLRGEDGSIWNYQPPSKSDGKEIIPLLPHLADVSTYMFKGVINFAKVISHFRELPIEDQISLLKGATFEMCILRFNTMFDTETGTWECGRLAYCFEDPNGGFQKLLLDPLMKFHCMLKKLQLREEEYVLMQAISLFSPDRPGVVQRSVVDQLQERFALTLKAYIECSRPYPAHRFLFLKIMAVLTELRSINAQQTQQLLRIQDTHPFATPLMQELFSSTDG

For `CCC(C)C1CCCCC1=O` (centres undefined), the Potency entry in test [1], in test [2], in test [3], in [4], in [9] and in test [10] was “inactive” each time. Also, the Potency result in test [11], in [13] and in test [14] was “inactive” in each case. Also, the compound was called inactive in [5], in test [6], in test [7], in test [8] and in [12].
As for `COc1ccccc1OCC(O)CN1CCN(CC(=O)Nc2c(C)cccc2C)CC1` (centres undefined), the Potency entry in test [1], in test [15], in test [2], in [3], in [4] and in test [9] was “inactive” in each case. Also, the Potency entry in test [11], in [13] and in [14] was “inactive” throughout. The compound was classed as inactive in [5], in test [6], in [7], in test [8] and in [12].
As to `CC(=O)OC/C=C(\C)CC/C=C(\C)CCC=C(C)C`, the Potency entry in [1], in test [15], in [16], in test [2], in test [3] and in test [4] was “inactive” in each case. For the same compound, the Potency result in test [9], in [10], in [11] and in [13] was “inactive” throughout. The compound was classed as inactive in [5], in test [6], in [7], in [8] and in test [12]. Besides, in test [14], the Potency was 61.1 µM (active) and inactive.
As to `O=C(c1ccccc1)C1CCCCC1`, the Potency entry in [1], in test [15], in test [16], in test [2], in [3] and in test [4] was “inactive” each time. Further, the Potency entry in [9], in [10], in test [11], in test [13] and in test [14] was “inactive” in each case. For the same compound, the compound was classed as inactive in [5], in test [6], in [7], in [8] and in [12].
With `CCc1cccc2c(CCO)c[nH]c12`, the Potency result in test [1], in [15], in test [2], in test [3], in test [4] and in [9] was “inactive” each time. Also, the Potency result in [10], in [11], in [13] and in [14] was “inactive” throughout. Also, the result in [5], in [6], in test [7], in test [8] and in test [12] was inactive.
Take `CCCCCCCCCCCC`: the Potency result in test [1], in test [15], in test [3], in [4], in [10] and in test [11] was “inactive” throughout. The Potency result in [13] and in test [14] was “inactive” each time. The Potency in test [2] is 68.6 µM (active). For the same compound, the compound was classed as inactive in [5], in [6], in test [7], in test [8] and in test [12].
Regarding `c1ccc([C@H]2CN3CCSC3=N2)cc1`, the Potency entry in test [1], in test [16], in test [2], in [4], in test [9] and in [10] was “inactive” throughout. Further, the Potency entry in [11], in test [13], in test [14], in test [18] and in [19] was “inactive” throughout. Moreover, the call in [5], in test [6], in test [7], in test [8] and in [12] was inactive. Moreover, the max activation in test [17] was -1.7% (inactive).
For `Cc1sccc1Br`, the Potency entry in test [1], in [2], in test [3], in [4], in test [9] and in test [11] was “inactive” throughout. The Potency entry in [13] and in test [14] was “inactive” in each case. The compound was called inactive in test [5], in [6], in test [7], in test [8] and in [12].
`CCN(CC)CCOCCOC(=O)C1(c2ccccc2)CCCC1`: the Potency entry in test [1], in test [15], in test [16], in test [3], in [4] and in [10] was “inactive” throughout. The Potency entry in test [11] and in test [13] was “inactive” in each case. Besides, the compound was classed as inactive in test [5], in [6] and in test [12]. Moreover, the results for the Potency in [9] and in test [18] were 26.6 µM (active) and 12.6 µM (active), respectively. Besides, the max activation in [17] is 0.476% (inactive).
With `CCCN(CCC)CCc1cccc2c1CC(=O)N2`, the Potency result in test [1], in [15], in test [16], in [2], in [3] and in [4] was “inactive” in each case. Besides, the Potency entry in test [9], in [10], in test [11], in test [13] and in [14] was “inactive” each time. The result in test [5], in test [6], in [7], in test [8] and in [12] was inactive.
Turning to `OCCCC1CCCCC1`, the Potency entry in test [1], in test [16], in test [2], in [3], in [4] and in [9] was “inactive” in each case. Also, the Potency result in test [10], in test [11], in test [13] and in test [14] was “inactive” in each case. In addition, the result in test [5], in test [6], in [7], in [8] and in test [12] was inactive.
Turning to `CCn1nc(C(=O)O)c(=O)c2cc3c(cc21)OCO3`, the Potency entry in test [1], in [15], in test [16], in test [2], in [3] and in [4] was “inactive” in each case. The Potency entry in test [9], in [10], in test [11] and in test [13] was “inactive” each time. For the same compound, the compound was called inactive in test [5], in test [6] and in [12].
On to `O=c1[nH]c(=O)n([C@H]2C[C@H](O)[C@@H](CO)O2)cc1I`, for which the Potency entry in [1], in test [16], in [2], in [4], in [9] and in test [10] was “inactive” throughout. The Potency result in test [11] and in [13] was “inactive” throughout. For the same compound, the call in test [5], in test [6] and in test [12] was inactive. For the same compound, the max activation in test [17] was 6.42% (inactive).
